{"source": "PubChem BioAssay (NCI)", "note": "Compounds without any hit were thinned out: in the full panel of roughly 79,000, 15% have a hit. A number with no mark means an inactive call. No stated cut-off is given here; in the data, active means growth inhibition above about 70%; inactive means the rest."}
{"experiment": "NCI Yeast Anticancer Drug Screen. Data for the rad50 strain (AID 155);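 further: 0% = growth of vehicle-only cultures of the same strain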", "conditions": "S. cerevisiae rad50 strain growth inhibition; at 50.0 µM; hits give high values", "how_it_was_run": "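Relative growth inhibition (compound vs vehicle) was measured in yeast with a defined repair-gene alteration.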", "units": {"growth inhibition": "%"}}
{"compound": "O=S1(=O)CC2(N3CCOCC3)C3CCC(C3)C21", "note": "(stereo not drawn)", "growth inhibition": 24}
{"compound": "NC(c1ccccc1)C(Cl)c1ccccc1", "note": "(stereo not drawn)", "growth inhibition": -6.9}
{"compound": "COc1ccc([Se]c2ccc(OC)cc2OC)c(OC)c1", "growth inhibition": -19.1}
{"compound": "CN1CCN[C@@H]2CCCC[C@@H]21", "growth inhibition": 11.2}
{"compound": "CCN(CC)CCc1ccncc1", "growth inhibition": 12.6}
{"compound": "O=C=Nc1ccc(Cl)cc1", "growth inhibition": -10.2}
{"compound": "CP(=S)(c1ccccc1)P(C)(=S)c1ccccc1", "note": "(stereo not drawn)", "growth inhibition": -15.4}
{"compound": "CC(=O)OC1CCC2(C)C(CCC3C2CCC2(C)C3CC(CC(=O)O)C2OC(C)=O)C1", "note": "(stereo not drawn)", "growth inhibition": 16.5}
{"compound": "CCOP(=O)(OCC)/C(C#N)=C/C=C/c1ccco1", "growth inhibition": 2.65}
{"compound": "N=Cc1c(O)[nH]c(=O)[nH]c1=O", "growth inhibition": 1.4}
{"compound": "CC(=O)O[C@H]1CC[C@]2(C)[C@H]3CC[C@]4(C)[C@@H](OC(C)=O)CC[C@H]4[C@@H]3[C@H](C=O)[C@]2(O)C1", "growth inhibition": 7.9}
{"compound": "COC(=O)C(O)(c1ccccc1)C1CCCC1", "note": "(stereo not drawn)", "growth inhibition": 20.8}
{"compound": "NP(=O)(Oc1cccc2c(OP(N)(=O)N(CCCl)CCCl)cccc12)N(CCCl)CCCl", "note": "(stereo not drawn)", "growth inhibition": 6.95}
{"compound": "COc1ccc(C(O)(C(=O)OCCSC)c2ccc(OC)cc2)cc1", "growth inhibition": -5.1}
{"compound": "CCC1(CC)C(=O)NC(=NCCCC(N)C(=O)O)NC1=O", "note": "(stereo not drawn)", "growth inhibition": 8.75}
{"compound": "CNCCc1ccc(O)cc1", "growth inhibition": -9.2}
{"compound": "CCC[As](=O)(O)Cc1ccccc1C", "growth inhibition": 4.3}
{"compound": "Nc1ccc(Sc2ccc(N)cc2)cc1", "growth inhibition": 15.5}
{"compound": "CCP(=S)(CC)P(=S)(CC)CC", "growth inhibition": -1.35}
{"compound": "CCOP(=O)(OCC)/C(C#N)=C/c1cccs1", "growth inhibition": 0.5}
{"compound": "CC(C)OP(=O)(OC(C)C)C(=O)Nc1ccc(Cl)cc1", "growth inhibition": -24.9}
{"compound": "COP(=O)(OC)O/C(=C(/OP(=O)(OC)OC)c1ccccc1)c1ccccc1", "growth inhibition": 35.5}
{"compound": "O=C1C2C3c4ccccc4C(C2C(=O)N1c1ccccc1)[n+]1ccccc13", "note": "(stereo not drawn)", "growth inhibition": 47.8}
{"compound": "C=Cn1nnnc1N", "growth inhibition": -3}
{"compound": "CC(Br)[N+](=O)[O-]", "note": "(stereo not drawn)", "growth inhibition": 28.8}
{"compound": "COC(=O)C1C(=O)NC2(C)CC1c1ccccc1O2", "note": "(stereo not drawn)", "growth inhibition": -28}
{"compound": "O=P(OCCCl)(OCCCl)OCCCl", "growth inhibition": -12.1}
{"compound": "CCCCCCNC1C=CCC1", "note": "(stereo not drawn)", "growth inhibition": -5.75}
{"compound": "CC(C)(C)c1cc(C=C(C#N)C#N)cc(C(C)(C)C)c1O", "growth inhibition": 4.3}
{"compound": "CO[C@H]1C=CC2=CCN3CCC4=C(CC(=O)OC4)[C@]23C1", "growth inhibition": -9.3}
{"compound": "CC1CC(C)(C)[N+](C)(CCC(C(N)=O)(c2ccccc2)c2ccccc2)C1", "note": "(stereo not drawn)", "growth inhibition": -8.2}
{"compound": "O=c1c(O)c(-c2ccccc2)oc2ccccc12.[Zr]", "growth inhibition": -22.1}
{"compound": "C1C[OH+]CC[OH+]CC[OH+]CC[OH+]CC[OH+]1.[Cl-].[V]", "growth inhibition": -13.2}
{"compound": "O=C(COc1ccccc1Cl)Nc1ccc[n+](Cc2ccc(S(=O)(=O)F)cc2)c1", "growth inhibition": -20.9}
{"compound": "COc1ccc(OP2OCC(C)O2)cc1", "note": "(stereo not drawn)", "growth inhibition": -1.1}
{"compound": "CC1OC(OC2C(O)C(O)C(O)C(O)C2O)C(N)CC1N=C(N)C(=O)O", "note": "(stereo not drawn)", "growth inhibition": 12.5}
{"compound": "CC1(C)C(=O)N(O)C(C)(C)N1N=O", "growth inhibition": 1.95}
{"compound": "CC(N)Cc1c[nH]c2ccccc12", "note": "(stereo not drawn)", "growth inhibition": 2.9}
{"compound": "O=C1CN=C(c2ccccc2)c2cc(Cl)ccc2N1", "growth inhibition": -4.7}
{"experiment": "NCI Yeast Anticancer Drug Screen. Data for the mec2-1 strain (AID 157)", "conditions": "S. cerevisiae mec2-1 strain, at 50.0 µM, hits give high values", "how_it_was_run": "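Vehicle-treated cultures served as reference for growth inhibition of compound-exposed mec2-1 yeast.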", "units": {"growth inhibition": "%"}}
{"compound": "O=S1(=O)CC2(N3CCOCC3)C3CCC(C3)C21", "note": "(stereo not drawn)", "growth inhibition": 4.6}
{"compound": "NC(c1ccccc1)C(Cl)c1ccccc1", "note": "(stereo not drawn)", "growth inhibition": -54.3}
{"compound": "COc1ccc([Se]c2ccc(OC)cc2OC)c(OC)c1", "growth inhibition": -39}
{"compound": "CN1CCN[C@@H]2CCCC[C@@H]21", "growth inhibition": -5}
{"compound": "CCN(CC)CCc1ccncc1", "growth inhibition": 10.1}
{"compound": "O=C=Nc1ccc(Cl)cc1", "growth inhibition": -14.9}
{"compound": "CP(=S)(c1ccccc1)P(C)(=S)c1ccccc1", "note": "(stereo not drawn)", "growth inhibition": -19.4}
{"compound": "CC(=O)OC1CCC2(C)C(CCC3C2CCC2(C)C3CC(CC(=O)O)C2OC(C)=O)C1", "note": "(stereo not drawn)", "growth inhibition": 18.8}
{"compound": "CCOP(=O)(OCC)/C(C#N)=C/C=C/c1ccco1", "growth inhibition": -21.3}
{"compound": "N=Cc1c(O)[nH]c(=O)[nH]c1=O", "growth inhibition": 8.75}
{"compound": "CC(=O)O[C@H]1CC[C@]2(C)[C@H]3CC[C@]4(C)[C@@H](OC(C)=O)CC[C@H]4[C@@H]3[C@H](C=O)[C@]2(O)C1", "growth inhibition": 4.35}
{"compound": "COC(=O)C(O)(c1ccccc1)C1CCCC1", "note": "(stereo not drawn)", "growth inhibition": -10.1}
{"compound": "NP(=O)(Oc1cccc2c(OP(N)(=O)N(CCCl)CCCl)cccc12)N(CCCl)CCCl", "note": "(stereo not drawn)", "growth inhibition": -3.65}
{"compound": "COc1ccc(C(O)(C(=O)OCCSC)c2ccc(OC)cc2)cc1", "growth inhibition": 2.85}
{"compound": "CCC1(CC)C(=O)NC(=NCCCC(N)C(=O)O)NC1=O", "note": "(stereo not drawn)", "growth inhibition": -3.05}
{"compound": "CNCCc1ccc(O)cc1", "growth inhibition": -1.85}
{"compound": "CCC[As](=O)(O)Cc1ccccc1C", "growth inhibition": -5.4}
{"compound": "Nc1ccc(Sc2ccc(N)cc2)cc1", "growth inhibition": 0.35}
{"compound": "CCP(=S)(CC)P(=S)(CC)CC", "growth inhibition": -21.4}
{"compound": "CCOP(=O)(OCC)/C(C#N)=C/c1cccs1", "growth inhibition": -35.2}
{"compound": "CC(C)OP(=O)(OC(C)C)C(=O)Nc1ccc(Cl)cc1", "growth inhibition": 16.1}
{"compound": "COP(=O)(OC)O/C(=C(/OP(=O)(OC)OC)c1ccccc1)c1ccccc1", "growth inhibition": 14.3}
{"compound": "O=C1C2C3c4ccccc4C(C2C(=O)N1c1ccccc1)[n+]1ccccc13", "note": "(stereo not drawn)", "growth inhibition": 16.1}
{"compound": "C=Cn1nnnc1N", "growth inhibition": 2.05}
{"compound": "CC(Br)[N+](=O)[O-]", "note": "(stereo not drawn)", "growth inhibition": 4.9}
{"compound": "COC(=O)C1C(=O)NC2(C)CC1c1ccccc1O2", "note": "(stereo not drawn)", "growth inhibition": -11.7}
{"compound": "O=P(OCCCl)(OCCCl)OCCCl", "growth inhibition": -19.4}
{"compound": "CCCCCCNC1C=CCC1", "note": "(stereo not drawn)", "growth inhibition": -2.55}
{"compound": "CC(C)(C)c1cc(C=C(C#N)C#N)cc(C(C)(C)C)c1O", "growth inhibition": 10.6}
{"compound": "CO[C@H]1C=CC2=CCN3CCC4=C(CC(=O)OC4)[C@]23C1", "growth inhibition": -18.9}
{"compound": "CC1CC(C)(C)[N+](C)(CCC(C(N)=O)(c2ccccc2)c2ccccc2)C1", "note": "(stereo not drawn)", "growth inhibition": -5.15}
{"compound": "O=c1c(O)c(-c2ccccc2)oc2ccccc12.[Zr]", "growth inhibition": -6.65}
{"compound": "C1C[OH+]CC[OH+]CC[OH+]CC[OH+]CC[OH+]1.[Cl-].[V]", "growth inhibition": -6.25}
{"compound": "O=C(COc1ccccc1Cl)Nc1ccc[n+](Cc2ccc(S(=O)(=O)F)cc2)c1", "growth inhibition": -21.2}
{"compound": "COc1ccc(OP2OCC(C)O2)cc1", "note": "(stereo not drawn)", "growth inhibition": -46.8}
{"compound": "CC1OC(OC2C(O)C(O)C(O)C(O)C2O)C(N)CC1N=C(N)C(=O)O", "note": "(stereo not drawn)", "growth inhibition": 3.6}
{"compound": "CC1(C)C(=O)N(O)C(C)(C)N1N=O", "growth inhibition": 13.4}
{"compound": "CC(N)Cc1c[nH]c2ccccc12", "note": "(stereo not drawn)", "growth inhibition": -22.2}
{"compound": "O=C1CN=C(c2ccccc2)c2cc(Cl)ccc2N1", "growth inhibition": 11.9}
